In the library only some 1.8% were active in any assay of this set; here they are far more common.
VLA-4 inh = inhibition in a human VLA-4 binding assay. AID 2557. 330,000 compounds, 0.2% hits. P13612. VLA-4 expressing cells, ligand binding flow cytometry. inhibition, % (about 7 µM as worked out from the volumes in the protocol); in the data active = inhibition above about 50%
Target sequence (P13612 whole entry, looked up): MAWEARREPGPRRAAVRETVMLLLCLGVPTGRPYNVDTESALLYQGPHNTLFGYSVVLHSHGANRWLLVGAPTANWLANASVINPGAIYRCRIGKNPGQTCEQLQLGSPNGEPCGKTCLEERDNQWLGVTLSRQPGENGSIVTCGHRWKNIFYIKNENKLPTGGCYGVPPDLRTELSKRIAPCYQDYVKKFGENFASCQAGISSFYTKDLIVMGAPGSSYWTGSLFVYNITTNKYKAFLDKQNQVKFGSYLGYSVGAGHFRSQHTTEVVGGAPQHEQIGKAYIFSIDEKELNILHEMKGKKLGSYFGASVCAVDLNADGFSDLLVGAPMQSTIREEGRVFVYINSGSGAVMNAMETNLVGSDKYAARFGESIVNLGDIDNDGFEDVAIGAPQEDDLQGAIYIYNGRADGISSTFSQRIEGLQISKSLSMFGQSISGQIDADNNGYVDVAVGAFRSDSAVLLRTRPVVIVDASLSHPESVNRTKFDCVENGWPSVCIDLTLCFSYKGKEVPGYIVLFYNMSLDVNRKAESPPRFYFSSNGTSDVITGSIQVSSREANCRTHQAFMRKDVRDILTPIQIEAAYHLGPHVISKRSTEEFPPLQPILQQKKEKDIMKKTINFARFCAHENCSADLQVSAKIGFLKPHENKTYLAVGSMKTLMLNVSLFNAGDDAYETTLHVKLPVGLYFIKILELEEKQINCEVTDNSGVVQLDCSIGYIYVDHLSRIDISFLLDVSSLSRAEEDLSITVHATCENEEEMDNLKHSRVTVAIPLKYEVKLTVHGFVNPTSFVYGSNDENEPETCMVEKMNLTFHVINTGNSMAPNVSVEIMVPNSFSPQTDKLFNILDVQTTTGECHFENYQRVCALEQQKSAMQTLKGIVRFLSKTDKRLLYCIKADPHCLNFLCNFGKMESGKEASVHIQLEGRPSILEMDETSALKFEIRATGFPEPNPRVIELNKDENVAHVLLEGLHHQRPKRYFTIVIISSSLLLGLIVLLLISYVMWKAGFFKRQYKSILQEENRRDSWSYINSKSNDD
APOBEC3G inh = APOBEC3G (human) deaminase inhibition | recombinant A3G, ssDNA deamination FAM/TAMRA fluorescence | inhibition, % at 20 µM | 330,000 compounds, 0.28% hits | AID 493012;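 active = inhibition of at least 40% at 20 µM, with no more than 30% in the related APOBEC3A deaminase screen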
A3A deaminase = inhibitors of human APOBEC3A DNA deaminase; P31941; recombinant A3A, FAM/TAMRA ssDNA deamination fluorescence; inhibition, % at 20 µM; 330,000 compounds, 0.41% hits; AID 493011;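 active = at least 40% inhibition at 20 µM here, with at most 30% in a related deaminase screen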
CendR NRP1 mod = NRP-1/CendR interaction modulation; O14786; FAM-RPARPAR peptide binding to NRP-1, fluorescence polarization; 360,000 compounds, 0.85% hits; inhibition, % at 25 µM;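 active = inhibition or corrected inhibition above about 18%, plus a signal ratio from 0.5 to 1.5, limit read from the data, passing the limit was not always enough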
MIN6 prolif = induces beta-cell replication in MIN6 cells; 330,000 compounds, 0.29% hits; proliferation, % at 10 µM; MIN6 cells proliferation, ATPlite luminescence, 48 h; cells starved in 0.2% serum; 100% = growth in 10% serum;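 active = compounds whose signal lies at least 3.5 SD above the mean of all wells on their plate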
Of the large screens only hits and unclear results are named; the others gave an inactive call.

CNC(=S)N1N=C(c2ccc(Br)cc2)CC1c1ccc(N(C)C)cc1 (centres undefined)	CendR NRP1 mod 32.5
CCO[C@@H]1OC(C(=O)NCc2ccccc2)=C[C@H](C)[C@H]1CCCO	CendR NRP1 mod 26 (no result: VLA-4 inh)
O=C(NCc1ccccc1)C(c1cccnc1)N(C(=O)c1ccccn1)c1ccccc1F (centres undefined)	CendR NRP1 mod 26
COc1cccc(OCCNC(=O)Nc2cc(F)c(F)cc2Cl)c1	CendR NRP1 mod 25.3
CC(C)(C)c1ccc(CC(=O)N2CCC2(C)C(=O)NS(=O)(=O)c2ccc(Cl)s2)cc1 (centres undefined)	none (no result: VLA-4 inh, APOBEC3G inh, A3A deaminase, MIN6 prolif)
Cc1ccc(NC(=S)N2CCCC2)cc1Cl	none
O=C(CSC1CN(C(c2ccccc2)c2ccccc2)C1)N/N=C/c1ccccc1	CendR NRP1 mod 40.7
COC(=O)c1ccc(COC(=O)[C@@H]2CC(O)CN2S(=O)(=O)c2ccccc2[N+](=O)[O-])cc1 (some centres undefined)	none
OCCN(CCO)c1cc2c3ccccc3ccc2c2ccccc12	CendR NRP1 mod 25 (no result: VLA-4 inh, APOBEC3G inh, A3A deaminase, MIN6 prolif)
NCCCC[C@H]1CNC(=O)C(=O)N1CC1CCCCC1	CendR NRP1 mod 18.3
O=C(O)c1ccc(NC(=S)NC(=O)c2cccnc2)cc1	none
COCCNC(=O)C(=O)Nc1ccc(Br)cc1	none
CCn1nc(C)c(CNC(=O)Nc2ccc3c(c2)OCO3)c1C	none
O=C(CSc1nc2nn(-c3ccccc3)c(=O)c-2c2n1CCCCC2)Nc1ccccc1[N+](=O)[O-]	none (no result: VLA-4 inh)
Cc1ccccc1NC(=O)Cn1c(C)nc2ccc(N)cc2c1=O	CendR NRP1 mod 24
Cc1ccc(NC(=O)C(C)N2C(=O)C3CC=C(Cl)CC3C2=O)cc1 (centres undefined)	none
CNS(=O)(=O)c1cccc(C(=O)OCC(=O)c2ccc3[nH]c(=O)[nH]c3c2)c1	none
O=C(CN1C2=NCCN2c2ccccc21)c1ccco1	CendR NRP1 mod 32.0
CN(C)c1cccc(NC(=O)c2ccco2)c1	none
Cc1ccc(S(N)(=O)=O)cc1NC(=O)c1ccc2c3c(cccc13)CC2	none
COc1cc2cc(CCCOC(=O)c3cccc(Br)c3)oc(=O)c2cc1OC	none
Cc1ccc(NC(=O)NC(=O)COc2c(F)c(F)cc(F)c2F)c(C)c1	none
COc1ccc(-c2cc(N)n(S(=O)(=O)c3c(F)c(F)c(F)c(F)c3F)n2)cc1OC	CendR NRP1 mod 25.5
O=C1C=C(c2ccc(Oc3ccccc3)cc2)C[C@@H](c2ccc(Cl)cc2)C1	CendR NRP1 mod 32
Cc1ccc(Cn2c(C(C)Nc3nc(-c4ccc(Cl)c([N+](=O)[O-])c4)cs3)nc3cc(C(F)(F)F)ccc32)cc1 (centres undefined)	CendR NRP1 mod 34.8
CCn1cc(C(=O)N2CCN(C(=O)c3ccco3)CC2)c2cc(OC)c(OC)cc2c1=O	CendR NRP1 mod 24
COc1ccccc1COc1ccc2c(C)c(CC(=O)O)c(=O)oc2c1C	CendR NRP1 mod 36.3
COc1ccc(C(=O)Nc2c(N)nc[nH]c2=O)cc1	none
O=S(=O)(c1ccc2c(c1)C(O)c1ccccc1CC2)C(F)(F)F (centres undefined)	none
COc1ccc(C(=O)NCC(=O)OCC(=O)c2ccc3c(c2)NC(=O)CO3)cc1OC	none
COc1cccc(NC(=O)CSC2=NN3CCCC(=O)N=C3S2)c1	CendR NRP1 mod 30
COc1ccc(NC2CCCN(C(=O)c3ccc(C(C)=O)s3)C2)cc1 (centres undefined)	none
O=c1oc2c3c4c(cc2s1)CCCN4CCC3	CendR NRP1 mod 36
COC(=O)CNC(=O)C1CC(=O)N(CCc2ccc(F)cc2)C1 (centres undefined)	none
CC(=O)Nc1ccc(S(=O)(=O)Nc2cccc(-c3cn4cccnc4n3)c2)cc1	none
CSc1nnc(-c2ccco2)c(-c2ccco2)n1	CendR NRP1 mod 29
CC(OC(=O)C1CCN(S(=O)(=O)c2ccc3c(c2)OCCO3)CC1)C(=O)NC1(C#N)CCCCC1 (centres undefined)	none (no result: VLA-4 inh, APOBEC3G inh, A3A deaminase, MIN6 prolif)
Cc1ccc(C(=O)NCC(=O)OCC(=O)c2ccc3c(c2)NC(=O)CO3)cc1	CendR NRP1 mod 31
NC(=O)C1=C[C@H](C2CCCCC2)C[C@H](OCc2ccc(CO)cc2)O1	CendR NRP1 mod 28
COc1ccccc1N(C)S(=O)(=O)c1ccc(C(=O)N(CC(N)=O)C(C)C)cc1	CendR NRP1 mod 25
CC(=O)c1cccc(OCc2cc(C(=O)NC3CCN(Cc4ccccc4)CC3)no2)c1	CendR NRP1 mod 27.7
O=C(NCc1ccccc1Cl)c1ccc(NC2=NC3CS(=O)(=O)CC3S2)cc1 (centres undefined)	none
COc1ccc(C(=O)Nc2ccc(Cl)cc2C(=O)N2CCCC(C)C2)cc1 (centres undefined)	CendR NRP1 mod 23.8
O=C(COC(=O)C1=COCCO1)Nc1ccc(OC(F)F)cc1	CendR NRP1 mod 27
CN(Cc1ccccc1)C(=O)Cn1nnc(-c2ccccc2)c1COc1ccccc1	none (no result: VLA-4 inh, APOBEC3G inh, A3A deaminase, MIN6 prolif)
O=C1OC(c2ccccc2)Cc2cc(C(=O)N3CCN(c4ccc(F)cc4)CC3)ccc21 (centres undefined)	none (no result: VLA-4 inh)
CCN(CC)CCNC(=O)C(Cl)=C1C(Cl)=C(Cl)C(Cl)=C1Cl	none (no result: VLA-4 inh, APOBEC3G inh, A3A deaminase, MIN6 prolif)
CCO[C@@H]1OC(C(=O)NCc2ccccc2)=C[C@H](c2coc3ccccc3c2=O)[C@H]1CCCO	CendR NRP1 mod 20
CCN(C[C@H]1N[C@@](Cc2ccccc2)(C(=O)OC)[C@H]2C(=O)N(Cc3ccccc3)C(=O)[C@@H]12)S(=O)(=O)c1ccc(OC)cc1	CendR NRP1 mod 26
CC(=O)Nc1sc(C)c(C)c1C(=O)OCC(=O)N(Cc1ccccc1)C(C)C	none
O=C1C=C(c2cc(F)ccc2F)C[C@@H](c2ccc(Cl)cc2)C1	none
CC1OC(CC(=O)O)CC2=C1C(=O)c1c(O)cccc1C2=O (centres undefined)	CendR NRP1 mod 35 (no result: VLA-4 inh, APOBEC3G inh, A3A deaminase, MIN6 prolif)
COc1ccc(OCCNC(=O)Nc2cc(F)c(F)cc2Cl)cc1	none
COc1ccc(S(=O)(=O)Nc2cccc3c2O[C@H](CN(C)CC2CCCCC2)[C@@H](C)CN([C@H](C)CO)C3=O)cc1	none
COc1ccc(S(=O)(=O)NCC2CCCN(CC(C)(C)C)C2)cc1 (centres undefined)	none
CC(=O)Nc1ccc2nc3c(=O)n(C)c(=O)n(C)c3nc2c1	CendR NRP1 mod 42
O=C1COc2ccc(C(=O)COC(=O)CCc3ccc(S(=O)(=O)N4CCOCC4)cc3)cc2N1	CendR NRP1 mod 35
Cc1ccc(OCCN2CCC2(C)C(=O)Nc2ccc3c(c2)OCO3)cc1 (centres undefined)	none (no result: VLA-4 inh, APOBEC3G inh, A3A deaminase, MIN6 prolif)

Bioassay records from PubChem.
